± gives the standard deviation of the averaged measurements. Whole data set: some 25,000 sequences, median “ln(normalized median fluorescence intensity)” near 8.9, cut for the highest 2% near 10. The sample holds the highest values, similar sequences and a random draw of the others, so the mix is not that of the screen.

This experiment has as its system PfAP2-LT AP2 domain (GST-tagged). As to the kind of experiment: gcPBM binding intensity (ln(normalized median fluorescence intensity)); higher = stronger DNA binding. Put shortly:
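An Agilent 4 × 180k array carrying primer-extended double-stranded 36-bp intergenic genomic probes and negative controls received GST-tagged P. falciparum DNA-binding domains expressed in E. coli, about 25 μg on average, for 1 h. The binding buffer contained 1× PBS, 1% milk, 0.2 mg/ml BSA, 0.5% salmon testes DNA and 0.03% Triton X-100. Binding intensity is the top Masliner-normalised natural-log median intensity across replicate spots of either probe orientation, read after Alexa488 anti-GST antibody staining and a 488 nm scan.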
In the case of “TACCATATTTCTTCAAGTACGCATTATGTTAAAAAG [XGTACX_site345]”, the “gcPBM binding intensity (ln)” value amounted to 8.51 ± 0.38.

Turning to “TTTATTAAACTTGACACACACACACCCACATATATA [CACACA_site760]”, the “gcPBM binding intensity (ln)” value is 9.8 ± 0.28.

“TATCTCATAGTATACACACACACACCCACCCATATA [CACACA_site1739]”: the “gcPBM binding intensity (ln)” value stood at 10.1 ± 0.11.

Take “CTAAAATACGGACACACACACACATATATATATATA [CACACA_site6138]”: the “gcPBM binding intensity (ln)” value is 10.3 ± 0.11.

“AACATACACATATACACACACACATATATACCTATA [CACACA_site6643]”: the “gcPBM binding intensity (ln)” value was determined as 10 ± 0.31.

“GGGCATATAATATAAAGTACAGGACTATAAAAATAT [XGTACX_site4481]”: the “gcPBM binding intensity (ln)” value was 8.86 ± 0.59.

Regarding “CAAACAAATTGTGAAACACACATATATATATATATA [CACACA_site2001]”, the “gcPBM binding intensity (ln)” value turned out to be 9.81 ± 0.057.

For the sequence “TACATACATACATACACACACACATATATATACATA [CACACA_site853]”, the “gcPBM binding intensity (ln)” value was found to be 10.1 ± 0.23.

On to “AAATTTGGCAAACACACACACACACCCACAGAGACA [CACACA_site4490]”, for which the “gcPBM binding intensity (ln)” value is 10.2 ± 0.13.

Regarding “GGTATACGCAAGTATACACACATATATATATATATA [CACACA_site3240]”, the “gcPBM binding intensity (ln)” value worked out at 10.01 ± 0.042.

Take “CAGGCACTAATAAACACACACATATAAATATAAATA [CACACA_site6320]”: the “gcPBM binding intensity (ln)” value amounted to 9.38 ± 0.59.

For “TATATTATGACCACCACACACCTATACACATAACAT [CACACA_site7199]”, the “gcPBM binding intensity (ln)” value amounted to 9.45 ± 0.16.

For the sequence “AAAAAGAAAAAACGAAGTACAATTATAAGATTATAT [XGTACX_site410]”, the “gcPBM binding intensity (ln)” value turned out to be 8.86 ± 0.47.

For the sequence “TTATAAAAAGAACAATTAAAAAAAAATAAAATAAAA [XGTACX_negctrl_site398]”, the “gcPBM binding intensity (ln)” value was 8.4 ± 0.63.

For “ATAAGAAGAAGAAAAACACACATATGTAAATATATA [CACACA_site3138]”, the “gcPBM binding intensity (ln)” value came to 9.09 ± 0.54.

Turning to “GGTAAGTACGACTTGACACACATACCCATATATATA [CACACA_site4837]”, the “gcPBM binding intensity (ln)” value came out at 9.2 ± 0.55.

Take “TTATATTATATATATATTATATATATGTATGCATAA [TGCATGCA_negctrl_site481]”: the “gcPBM binding intensity (ln)” value came to 8.72 ± 0.2.

“AACAGACATACATACACACATACATACAGACATACA [CACACA_site1942]”: the “gcPBM binding intensity (ln)” value is 9.64 ± 0.45.

Regarding “TTTATTTTATCATTTGCACACGCACCCAGACATAAA [CACACA_site4347]”, the “gcPBM binding intensity (ln)” value was determined as 9.19 ± 0.35.

For “TAATGAAGATATATAACACACAAAAGTTATAAATAT [CACACA_site6678]”, the “gcPBM binding intensity (ln)” value was 8.97 ± 0.43.

For AATACACACCTGTGGGTGCTTATAATAAGCCACAAA, the “gcPBM binding intensity (ln)” value came out at 8.95 ± 0.45.

For the sequence “TATAAACACCCATATAAACACACATACATACATACA [CACACA_site8791]”, the “gcPBM binding intensity (ln)” value was found to be 9.51 ± 0.33.

As for “ATAAATAAATACTAGGCACACACACCGATATATATA [CACACA_site8649]”, the “gcPBM binding intensity (ln)” value turned out to be 9.76 ± 0.22.

In the case of “TACCCACTAAAATACACACACACACCCACATATATA [CACACA_site6141]”, the “gcPBM binding intensity (ln)” value is 10 ± 0.42.

In the case of “AAAAAAAATAGACACACACACATACACATAAATATA [CACACA_site7742]”, the “gcPBM binding intensity (ln)” value came out at 9.82 ± 0.38.

On to “GTAATACCCAAACACACACACATACCCATATATATA [CACACA_site5510]”, for which the “gcPBM binding intensity (ln)” value was found to be 10.1 ± 0.29.

With “TTATAATATATATGTGGTACTTATTTATTTATTTAT [XGTACX_site7572]”, the “gcPBM binding intensity (ln)” value came out at 8.72 ± 0.49.

“ATTTGGCATAAACACACACACACACCCACCCACATA [CACACA_site8096]”: the “gcPBM binding intensity (ln)” value was 10.1 ± 0.37.

For “TTTATTATCTTATTCACACACATATATAAATATGTA [CACACA_site7369]”, the “gcPBM binding intensity (ln)” value is 9.06 ± 0.42.

On to “ATAGGTGAATACTAATATAAATTCAAGAGGGAAAAG [CACACA_negctrl_site720]”, for which the “gcPBM binding intensity (ln)” value was determined as 8.9 ± 0.55.

As for “ACCTACATAACATACACACGCATATATATAATTTTA [CACACA_site2847]”, the “gcPBM binding intensity (ln)” value amounted to 9.22 ± 0.33.

As for “AAAAAAAAAAAACATACACACATACATACATATATA [CACACA_site8222]”, the “gcPBM binding intensity (ln)” value turned out to be 9.26 ± 0.35.

For “AAAAAAAATATGAAAACACACATATATAAATAAATA [CACACA_site113]”, the “gcPBM binding intensity (ln)” value came to 8.88 ± 0.46.

Turning to “TGGTAATACCCATACACACACACATACCCATATATA [CACACA_site5509]”, the “gcPBM binding intensity (ln)” value is 9.76 ± 0.33.

In the case of “CATACAGACGAACACACACACATATAAATATAAATA [CACACA_site6443]”, the “gcPBM binding intensity (ln)” value was 9.7 ± 0.38.

As for “TAAAATATATATATGTGTACATAACATATAATTTTT [XGTACX_site1725]”, the “gcPBM binding intensity (ln)” value came to 8.6 ± 0.46.

As for “AATAAGTATACACATACACACACACCCAAAAAAAAA [CACACA_site8034]”, the “gcPBM binding intensity (ln)” value was determined as 10 ± 0.39.

Take “CATACATACAAACACACACACATATATATACATACA [CACACA_site852]”: the “gcPBM binding intensity (ln)” value was 10.1 ± 0.38.

As to “CCTTTAAGCAAAAACACACACACATATTTATTTATA [CACACA_site6294]”, the “gcPBM binding intensity (ln)” value worked out at 9.41 ± 0.3.

As to “ACCATATAAATAAACACACACACACCCATATATATA [CACACA_site2321]”, the “gcPBM binding intensity (ln)” value worked out at 10 ± 0.36.

Take “TGATAATAAGCATACACACACACACTAAAAAAAAAA [CACACA_site6478]”: the “gcPBM binding intensity (ln)” value turned out to be 9.94 ± 0.38.

As to “AAAAAAAAAAAAAACACACACACATAGACCTCCAAT [CACACA_site3563]”, the “gcPBM binding intensity (ln)” value was 10.2 ± 0.26.

In the case of “GATAATTACGGACACACACACACACGCACAACTAAA [CACACA_site7254]”, the “gcPBM binding intensity (ln)” value stood at 10.215 ± 0.0071.

“AAAAAAAAGAAAAAAACACACAATGGAAAAAATGTA [CACACA_site3675]”: the “gcPBM binding intensity (ln)” value turned out to be 8.93 ± 0.59.

Values taken from the supplement of paper PMC11417369.
